Assay results reported in the supplement of paper PMC6555819.

How the values were obtained:
Assay in all cases: PBM binding z-score (relative to random genomic background probes); higher = stronger binding; sequences stand for … in GC…GCGATTGACAGCGTAGAATGAAGG
[1] = tested on: FXR:RXRa (NR concentration 270 nM, RXRa partner concentration 90 nM)
How it was run: (§1)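 Custom Agilent 4×180K protein-binding microarrays carried double-stranded probes, each with a 34-nt variable region. These regions held direct-repeat seeds, single-nucleotide variants, half-site ablations and random human genomic background sequences. Ligand-free nuclear receptor dimers were incubated on the arrays for 1 h, antibodies against each partner (one per run) detected binding, and scanned fluorescence was regression-normalized. Binding z-scores take the random background probes as reference.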

[2] = tested on: LXRa:RXRa (NR concentration 270 nM, RXRa partner concentration 90 nM)
How it was run: as §1

[3] = tested on: LXRa homodimer (NR concentration 270 nM)
How it was run: as §1

[4] = tested on: LXRb:RXRa (NR concentration 270 nM, RXRa partner concentration 90 nM)
How it was run: as §1

[5] = tested on: LXRb homodimer (NR concentration 270 nM)
How it was run: as §1

[6] = tested on: PPARa:RXRa (NR concentration 270 nM, RXRa partner concentration 90 nM)
How it was run: as §1

[7] = tested on: PPARg:RXRa (NR concentration 180 nM, RXRa partner concentration 90 nM)
How it was run: as §1

[8] = tested on: PPARg:RXRa 270nM:90nM, anti-RXR (NR concentration 270 nM, RXRa partner concentration 90 nM)
How it was run: as §1

[9] = tested on: PPARg:RXRa 30nM:10nM, anti-RXR (NR concentration 30 nM, RXRa partner concentration 10 nM)
How it was run: as §1

[10] = tested on: PPARg:RXRa 90nM:30nM, anti-RXR (NR concentration 90 nM, RXRa partner concentration 30 nM)
How it was run: as §1

[11] = tested on: PPARg:RXRa DBDmut IVT, anti-RXR (DBD mutation: RXRa K156A/R161A, NR concentration 270 nM, RXRa partner concentration 90 nM)
How it was run: as §1

[12] = tested on: PPARg:RXRa IVT, anti-PPARg (NR concentration 270 nM, RXRa partner concentration 90 nM)
How it was run: as §1

[13] = tested on: PPARg DBDmut:RXRa IVT, anti-PPARg (DBD mutation: PPARg1 K132A/R137A, NR concentration 270 nM, RXRa partner concentration 90 nM)
How it was run: as §1

[14] = tested on: PPARg DBDmut IVT, anti-PPARg (DBD mutation: PPARg1 K132A/R137A, NR concentration 270 nM)
How it was run: as §1

[15] = tested on: PPARg homodimer (NR concentration 180 nM)
How it was run: as §1

[16] = tested on: PXR:RXRa (NR concentration 270 nM, RXRa partner concentration 90 nM)
How it was run: as §1

[17] = tested on: PXR homodimer (NR concentration 270 nM)
How it was run: as §1

[18] = tested on: RARa:RXR (NR concentration 270 nM, RXRa partner concentration 90 nM)
How it was run: as §1

[19] = tested on: RARa homodimer (NR concentration 270 nM)
How it was run: as §1

[20] = tested on: RARb:RXRa (NR concentration 270 nM, RXRa partner concentration 90 nM)
How it was run: as §1

Sequence | PBM binding z-score [1] | PBM binding z-score [2] | PBM binding z-score [3] | PBM binding z-score [4] | PBM binding z-score [5] | PBM binding z-score [6] | PBM binding z-score [7] | PBM binding z-score [8] | PBM binding z-score [9] | PBM binding z-score [10] | PBM binding z-score [11] | PBM binding z-score [12] | PBM binding z-score [13] | PBM binding z-score [14] | PBM binding z-score [15] | PBM binding z-score [16] | PBM binding z-score [17] | PBM binding z-score [18] | PBM binding z-score [19] | PBM binding z-score [20]
CGAACTAGGTCATTGAAAGGACAGTGAATAGTAA | 3.97 | 2.81 | 0.177 | 1.84 | 0.134 | 4.42 | 7.82 | 6.43 | 4.13 | 5.83 | 8.01 | 8.24 | 2.22 | 2.02 | 3.92 | 2.1 | 0.391 | 4.04 | 1.01 | 4.1
ATCGAAAGGTCGACGAGGTGAGTATTCACCGTTT | 4.22 | 3.41 | -0.275 | 2.63 | 0.0468 | 4.26 | 2.45 | 2.99 | 1.55 | 1.94 | 0.554 | 2.07 | 1.07 | 0.398 | 0.854 | 2.94 | 0.386 | 3.29 | -0.0728 | 3.91
CCTACTAGGCCAAGGTCATTGATCAGTCAAAGCA | 3.42 | 3.71 | 2.03 | 3.21 | 0.097 | 4.66 | 4.96 | 4.59 | 2.19 | 4.42 | 5.34 | 4.8 | 0.0145 | 0.199 | 1.67 | 3.52 | 1.98 | 3.68 | 0.849 | 3.62
CCTGCTAGGTCAATGGTCAGCTGAAGCAGCTCGC | 3.06 | 2.17 | -0.221 | 1.45 | -0.203 | 3.22 | 4.4 | 5.35 | 2.69 | 4.92 | 4.48 | 4.13 | 0.258 | -0.168 | 1.14 | 0.872 | -0.578 | 1.71 | -0.46 | 3.85
CCTATTAGTTGACCATTAGGGCAACCGAAGCTCG | 0.493 | 0.0846 | 0.475 | 0.224 | 0.396 | 0.454 | 0.203 | 0.612 | 0.0251 | 0.278 | 1.18 | 1.3 | -0.00387 | 0.76 | 1.65 | 0.111 | 0.563 | 0.412 | 1.35 | 1.04
CCTAGCAGGCCAGGGTCACTCACGCATTTCGCTT | 2.04 | 1.57 | -0.247 | 1.73 | -0.927 | 2.94 | 0.599 | 1.29 | -0.606 | 0.36 | 0.345 | 0.942 | -0.473 | -1.26 | 1.45 | 2.31 | -0.101 | 3.17 | 0.177 | 2.41
CAAACTAGGTCAGCGGAAGGTCAAAGTCCGCATG | 4.7 | 5.1 | 3.95 | 4.3 | 0.622 | 5.61 | 7.65 | 6.54 | 4.12 | 6.37 | 7.81 | 8.08 | 3.33 | 1.19 | 5.64 | 5.42 | 1.11 | 6.59 | 1.75 | 4.89
TGAATGAGGTTATAAGATCACGGAACGTTGCAAA | 1.72 | 1.49 | -0.0904 | 1.48 | -0.205 | 3.21 | 2.15 | 2.44 | 1.12 | 2.05 | 0.939 | 2.19 | 1.02 | 1.32 | 0.335 | 1.43 | 0.182 | 2.09 | 0.409 | 1.5
GCTATTAGTTGATAGGGCAACCGAATGATTCTCG | 0.0649 | -0.305 | -0.0602 | -0.111 | -0.693 | 0.29 | 0.713 | 1.48 | 0.376 | 0.928 | 0.375 | 0.394 | -0.22 | -0.757 | 0.294 | -0.353 | -0.032 | 0.0949 | 0.352 | 0.561
CGTCCAAGGTCAAAGGTTAGTGAAGAGATGACGG | 7.74 | 5.92 | 1.42 | 5.09 | 1.54 | 6.47 | 8.94 | 7.84 | 7.41 | 8.3 | 3.36 | 4.86 | 2.1 | 1.08 | 6 | 6.05 | 1.47 | 7.8 | 1.93 | 5.22
GCTTACGGGTCAAAGGTTATAGCTTGAATAGAAT | 6.94 | 5.6 | 0.366 | 5.39 | 0.468 | 6.66 | 11.3 | 9.06 | 8.76 | 10.9 | 4.25 | 5.72 | 1.28 | 1.02 | 1.88 | 5.86 | 0.119 | 7.89 | 0.811 | 4.34
CCTTACGGGTCACAAGGTTATAGCACGACGAGCG | 5.77 | 4.34 | 0.422 | 3.65 | 0.114 | 5.46 | 5.45 | 5.85 | 2.52 | 4.65 | 3.76 | 4.65 | 0.482 | 0.244 | 2.41 | 3.87 | 0.686 | 4.98 | 1.2 | 4.15
GCTGCTAGGTCAACGGATGGTCAGCTAAAGCTCG | 3.29 | 2.35 | -0.22 | 1.34 | -0.253 | 3.2 | 2.58 | 2.83 | 0.601 | 2.06 | 4.91 | 3.99 | 0.0458 | -0.872 | 1.84 | 1.21 | -0.834 | 2.51 | -0.435 | 4.19
ACTATTAGTTGAGACGAGGGCTACCGATAGGTTG | -0.0056 | -0.0365 | -0.197 | -0.414 | 0.162 | -0.477 | 0.7 | -0.127 | 0.174 | 0.0258 | 0.458 | 0.0737 | 0.772 | 0.929 | -0.361 | -0.232 | -0.105 | -0.544 | 0.451 | 0.191
